The text below walks through data of PubChem BioAssay.

A short description of the test: EMT-state selective cytotoxicity in co-culture – imaging, PC-3E GFP, TEM4-18 mCherry, primary screen (AID 1345086).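 On all read-outs here: cells exposed to compound for 72 h before imaging.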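 On red/green cell ratio (normalised): normalised mesenchymal count divided by normalised epithelial count so high means epithelial killing.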 Particulars: PC-3E GFP / TEM4-18 mCherry co-culture, imaging cell counts, at 1 µM; for red/green cell ratio (normalised): actives lie on both sides, counts scaled to control wells, 1 = unselective.
The mark [1] stands for this setting: measured here: epithelial PC-3E GFP cell survival.
Where [2] appears, read: measured here: mesenchymal TEM4-18 mCherry cell survival.

The source made the active and inactive calls.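 How the source made its calls: active means compounds killing one labelled cell type while sparing the other, by normalised counts and ratio limits, not self-fluorescent; inactive means the rest.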

Turning to `CC1(C)C[C@@H]2C(=O)CC[C@@H]3O[C@]3(C)CC[C@H]21`, the red/green cell ratio (normalised) was 0.92 (inactive). Moreover, the normalised cell number under setting [1] turned out to be 0.93. The normalised cell number under setting [2] came to 0.85.

Consider `CC1=C2[C@H](C=C3CCC[C@@H](C)[C@]3(C)[C@@H]2O)OC1=O`, for which the red/green cell ratio (normalised) is 0.84 (inactive). The normalised cell number under setting [1] was found to be 1.01. This compound also had a normalised cell number under setting [2] of 0.85.

Take `CC(C)=CCCC(C)C1CC[C@@]2(C)C3=C(CC[C@]12C)C1(C)CC[C@H](O)C(C)(C)C1CC3` (some centres undefined): the red/green cell ratio (normalised) is 1.05 (inactive). The normalised cell number under setting [1] is 1.09. For the same compound, the normalised cell number under setting [2] was determined as 1.14.

`CC(C)(C)[Si](C)(C)OCC1O[C@H](Sc2ccccc2)[C@H]2NC(=O)O[C@H]2C1O` (some centres undefined): the red/green cell ratio (normalised) was 1.07 (inactive). The compound further came in with a normalised cell number under setting [1] of 0.97. The normalised cell number under setting [2] stood at 1.05.

`CC(=O)OCC(=O)[C@@]1(O)CCC2C3C[C@H](C)C4=CC(=O)C=CC4(C)C3[C@@H](O)CC21C` (some centres undefined): the red/green cell ratio (normalised) was 1.09 (inactive). Also, the normalised cell number under setting [1] is 1.16. Moreover, the normalised cell number under setting [2] stood at 1.27.

Regarding `Cc1ccc(S[C@H]2OC(COCc3ccccc3)C(OC(=O)CCC(=O)O)[C@@H]3OC(=O)N[C@H]23)cc1` (some centres undefined), the red/green cell ratio (normalised) is 0.99 (inactive). Under setting [1], this compound returned a normalised cell number of 1.11. Under setting [2], this compound came in with a normalised cell number of 1.1.

As to `O=c1c(O)cccc2cc(O)c(O)c(O)c12`, the red/green cell ratio (normalised) was 0.92 (inactive). The compound also returned a normalised cell number under setting [1] of 1.11. Further, the normalised cell number under setting [2] was 1.02.

As to `COCC1O[C@@H](OC)[C@@H](OCc2ccccc2)[C@@H](OCc2ccccc2)C1O` (some centres undefined), the red/green cell ratio (normalised) was 0.86 (inactive). Also, under setting [1], the normalised cell number is 1.18. Further, the normalised cell number under setting [2] is 1.01.

Take `C[C@@H]1OC(O[C@H]2[C@H](O)[C@@H](O)[C@H](OC[C@H]3O[C@@H](OC(=O)[C@]45CCC(C)(C)CC4C4=CCC6[C@@]7(C)CC[C@H](OC8OC[C@H](O)[C@H](O)[C@H]8OC8O[C@@H](C)[C@H](O)[C@@H](O)[C@H]8O)[C@@](C)(CO)C7CC[C@@]6(C)[C@]4(C)CC5)[C@H](O)[C@@H](O)[C@@H]3O)O[C@@H]2CO)[C@H](O)[C@H](O)[C@H]1O` (some centres undefined): the red/green cell ratio (normalised) was 0.98 (inactive). The compound also showed a normalised cell number under setting [1] of 0.96. In addition, the normalised cell number under setting [2] stood at 0.93.

Regarding `Cc1c(F)c(F)cc2c(=O)n(N)c(=O)n(C3CC3)c12`, the red/green cell ratio (normalised) was 0.9 (inactive). Under setting [1], this compound had a normalised cell number of 0.79. In addition, under setting [2], the normalised cell number was determined as 0.71.

Take `CC1(C)S[C@@H]2[C@H](NC(=O)C(NC(=O)N3CCNC3=O)c3ccccc3)C(=O)N2C1C(=O)O` (some centres undefined): the red/green cell ratio (normalised) was 0.99 (inactive). Moreover, under setting [1], the normalised cell number was 1.15. Under setting [2], this compound returned a normalised cell number of 1.14.

With `OCC(O)C(O)C(O)C(O)C(O)CO` (centres undefined), the red/green cell ratio (normalised) is 0.95 (inactive). Under setting [1], this compound displayed a normalised cell number of 0.96. The normalised cell number under setting [2] was 0.91.

As for `O=C(O)C1O[C@@H](O)[C@@H](O)[C@@H](O)C1O` (some centres undefined), the red/green cell ratio (normalised) is 0.93 (inactive). Besides, under setting [1], the normalised cell number stood at 1.22. This compound displayed a normalised cell number under setting [2] of 1.13.

In the case of `O=C1OCC[C@@H]1Oc1ccc(Oc2cnc3ccc(Cl)cc3n2)cc1`, the red/green cell ratio (normalised) was 0.83 (inactive). The normalised cell number under setting [1] was 1.22. The compound also registered a normalised cell number under setting [2] of 1.01.

With `O=C(NCc1ccccc1)C1O[C@H](NCc2ccccc2)[C@@H](O)[C@@H](O)C1O` (some centres undefined), the red/green cell ratio (normalised) is 1.04 (inactive). Moreover, the normalised cell number under setting [1] amounted to 1.09. Under setting [2], the normalised cell number was determined as 1.13.

`NC(=O)c1cc(F)c(F)cc1F`: the red/green cell ratio (normalised) is 0.98 (inactive). This compound also gave a normalised cell number under setting [1] of 1.12. The normalised cell number under setting [2] amounted to 1.09.

As for `C[C@@H]1CC[C@H]2[C@@H](C)C(O)O[C@@H]3O[C@]4(C)CC[C@@H]1[C@]32OO4` (some centres undefined), the red/green cell ratio (normalised) is 0.74 (inactive). Besides, the normalised cell number under setting [1] was determined as 1.16. Further, the normalised cell number under setting [2] came out at 0.85.

On to `CCCCCCCCCCCC[C@H](C(=O)O)[C@@H](C)C(=O)O`, for which the red/green cell ratio (normalised) is 1.15 (inactive). Under setting [1], this compound gave a normalised cell number of 0.84. Besides, the normalised cell number under setting [2] was 0.97.

In the case of `C/C=C/[C@@H]1OC2=C(C(=O)O[C@H]2C)[C@H](O)[C@H]1O`, the red/green cell ratio (normalised) is 0.96 (inactive). The compound also registered a normalised cell number under setting [1] of 0.76. Also, the normalised cell number under setting [2] worked out at 0.73.

Turning to `CC(C)CCCC(C)C1CCC2C3CC[C@H]4CC(=O)CC[C@]4(C)C3CC[C@]12C` (some centres undefined), the red/green cell ratio (normalised) was 0.94 (inactive). Further, the normalised cell number under setting [1] is 1.04. Moreover, the normalised cell number under setting [2] stood at 0.97.

Turning to `CC(C)(O)[C@@H]1CC[C@](C)([C@H]2[C@@H](O)C[C@@]3(C)C4C[C@H](O[C@@H]5O[C@H](CO)[C@@H](O)[C@H](O)[C@H]5O)C5C(C)(C)[C@@H](O[C@@H]6OC[C@@H](O)[C@H](O)[C@H]6O)CC[C@@]56C[C@@]46CC[C@]23C)O1` (some centres undefined), the red/green cell ratio (normalised) was 0.94 (inactive). This compound also came in with a normalised cell number under setting [1] of 0.98. The same compound yielded a normalised cell number under setting [2] of 0.92.

Consider `CC(C)CCCC(C)[C@H]1CCC2C3C(=O)C=C4C[C@@H](O)CC[C@]4(C)C3CC[C@@]21C` (some centres undefined), for which the red/green cell ratio (normalised) is 0.98 (inactive). Also, the normalised cell number under setting [1] came to 0.98. This compound also showed a normalised cell number under setting [2] of 0.95.

As to `COC1=CC(=O)OC1(O)C(C)C` (centres undefined), the red/green cell ratio (normalised) was 1.07 (inactive). Under setting [1], this compound returned a normalised cell number of 0.83. Under setting [2], this compound had a normalised cell number of 0.89.

On to `COC1=N[C@@](OC)(C(C)C)C(=O)N[C@@]1(O)[C@H](O)c1ccccc1`, for which the red/green cell ratio (normalised) was 0.8 (inactive). Under setting [1], this compound displayed a normalised cell number of 1.21. The compound also yielded a normalised cell number under setting [2] of 0.96.

`COc1cc(OC)c2c(c1)OC(c1ccccc1)CC2=O` (centres undefined): the red/green cell ratio (normalised) was 1.1 (inactive). Moreover, the normalised cell number under setting [1] was found to be 0.99. Under setting [2], this compound yielded a normalised cell number of 1.08.

As for `CC(CC(=O)N1C(=O)OC[C@H]1c1ccccc1)N1C(=S)OC[C@@H]1c1ccccc1` (some centres undefined), the red/green cell ratio (normalised) is 0.97 (inactive). The same compound displayed a normalised cell number under setting [1] of 1.02. For the same compound, the normalised cell number under setting [2] worked out at 0.99.

On to `COc1ccc2c(c1)CCC1C2CC[C@@]2(C)C1CC[C@@H]2O` (some centres undefined), for which the red/green cell ratio (normalised) is 0.78 (inactive). This compound displayed a normalised cell number under setting [1] of 1.46. The normalised cell number under setting [2] amounted to 1.14.

Take `Cc1[nH]cc[n+]1CC1CCC2C(C1=O)c1ccccc1N2C` (centres undefined): the red/green cell ratio (normalised) is 0.73 (inactive). Moreover, the normalised cell number under setting [1] stood at 1.19. The normalised cell number under setting [2] turned out to be 0.87.
